# PI5P4Ka inh = blocks human PI5P4K alpha kinase activity. hit rate 1.2% among 330,000. max response, %. PI5P4Kalpha enzyme, ADP-Glo luminescence, 60 min; hits give low values; active = max response of -50% or lower; inconclusive = between -30% and -50%; inactive = -30% or higher; note: value at the top dose of about 77 µM
# Target sequence (P48426 whole entry, looked up): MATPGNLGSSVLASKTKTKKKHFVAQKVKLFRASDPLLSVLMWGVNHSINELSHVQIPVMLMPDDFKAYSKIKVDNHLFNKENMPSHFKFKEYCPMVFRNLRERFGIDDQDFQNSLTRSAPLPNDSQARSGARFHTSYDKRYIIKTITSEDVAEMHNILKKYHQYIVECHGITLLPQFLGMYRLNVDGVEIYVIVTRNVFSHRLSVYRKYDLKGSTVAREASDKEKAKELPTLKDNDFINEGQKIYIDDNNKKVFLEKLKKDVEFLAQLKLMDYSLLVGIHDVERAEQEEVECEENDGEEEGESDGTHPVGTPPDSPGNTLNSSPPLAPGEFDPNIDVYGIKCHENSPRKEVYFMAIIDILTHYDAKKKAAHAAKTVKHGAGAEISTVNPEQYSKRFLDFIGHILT
#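 PI5P4Kalpha ADP-Glo assay; 5 microM ATP final; 60 min RT reaction; HEPES pH 7.4/EGTA/CHAPS, 5% DMSO; controls lacking substrate or enzyme; luminescent end-point.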
# PI4K2A inh = blocks human PI4K2A kinase activity; Q9BTU6; purified PI4K2A, ADP-Glo luminescence, 1 h; hits give low values; activity change, negative = inhibition, % at 76.9 µM; hit rate 0.13% among 420,000; AID 1346378; in the data active = activity change below about -50%; inconclusive = mostly about -30% to -49%
#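 PI4K2A activity was measured by ADP-Glo luminescence: enzyme (4 ug/mL stock) and phosphatidylinositol (1.2 mM stock) in Tris pH 7.5/MgCl2/EGTA/Triton X-100 buffer were reacted with ATP (300 microM stock) for one hour at ambient temperature.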
# Pin1 inh = inhibitors of human Pin1. Q13526. Pin1 FP peptide displacement, HiFluor488, 10 min. Potency, µM (titrated, usually from 115 µM), most hits filed as inhibitors. hit rate 0.009% among 390,000. AID 504891; active = well fitted inhibition curve with a large enough effect in the polarisation, with a control signal flat, not every such curve was filed as active; inconclusive = small, poorly fitted or top-dose-only effect, or effect the other way, or a change in a side signal; inactive = no such curve, though single readings can be large or run the other way; the % refers to the polarisation
# Tb PFK inh = blocks T. brucei phosphofructokinase. hit rate 0.17% among 330,000. Potency, µM (titrated, usually from 57.5 µM), actives largely listed as inhibitors. O15648. T. brucei PFK, ADP-Glo luminescence; note: nearly all actives have a fitted effect of over 60% in size
#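 PFK 1.25 nM, F6P 0.5 mM, ATP 0.1 mM, 0.1 M TEA pH 8.0, 5 mM MgCl2, 0.01% Tween20, 0.1% BSA; 45 min RT. ADP-Glo readout. qHTS titration up to 57 uM; curves fitted, compounds curve-classed.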
# PGK inhibitor = inhibitors of T. brucei phosphoglycerate kinase; P07378; PGK/GAPDH coupled, Kinase-Glo luminescence, 60 min; Potency, µM (titrated, usually from 57.5 µM), usual class: inhibitors; hit rate 0.043% among 380,000; note: nearly all actives have a fitted effect of over 60% in size
#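 Recombinant glycosomal PGK reaction used 1,3-bisphosphoglycerate generated in-well by GAPDH (100nM final) in 100mM TEA pH 7.6, 5mM MgCl2, 0.01% Tween-20. After 60 minutes at room temperature, ATP was read by Kinase-Glo Plus luminescence end-point.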
# ADP-Glo interf = interferes with ADP-Glo detection without enzyme present; shares compounds with PI5P4Ka inh; ADP-Glo detection counter-screen, luciferase luminescence, no enzyme; Potency, µM (doses to about 76.9 µM), usual class: inhibitors; 1,100 tested, under 10 active; AID 743285
# Hits are given with their value; – = inactive; ? = inconclusive; · = no result given. The sample as a whole holds a higher share of hits than the screen did. Unless noted, calls come from the whole dose curve; as a rule, active = well fitted curve in the direction sought with a large enough effect; inconclusive = small, poorly fitted or top-dose-only effect, or another doubt; inactive = no such curve, though single readings can be large; an effect the other way counts as inactive or inconclusive.
SMILES,PI5P4Ka inh,PI4K2A inh,Pin1 inh,Tb PFK inh,PGK inhibitor,ADP-Glo interf
CC(C)NC(=O)c1onc(CSc2ccccc2F)c1C(=O)O,-66,–,–,–,–,–
COc1ccc([C@H]2[C@H](c3ccccc3)C(=O)N2Cc2ccccc2)cc1COc1ccc(NC(C)=O)cc1,·,·,–,·,·,·
COc1cccc(C(c2c(C)[nH]n(-c3ccccc3)c2=O)c2c(C)[nH]n(-c3ccccc3)c2=O)c1O,–,-51,–,–,–,·
O=C(Cc1ccc(S(=O)(=O)N2CCOCC2)s1)Nc1nc2c(s1)CCCC2,-65.9,–,?,–,–,–
COCCCN(C(=O)c1cc(-c2ccco2)nc2ccccc12)c1c(N)n(Cc2ccccc2)c(=O)[nH]c1=O,-67.7,–,?,?,–,–
O=C(Nc1ccsc1C(=O)O)c1cccc(C(F)(F)F)c1,-58.4,–,–,–,–,–
Cc1nc(N)nc(Nc2ccc(C#N)cc2)c1Br,–,–,–,–,–,·
Cc1cccc(NC(=O)CNC(=O)c2cccc(-n3cccc3)c2)c1C,-80.4,–,–,21.3µM,?,–
O=C(Nc1nc(-c2ccccn2)cs1)C1CC(=O)N(c2ccc3c(c2)OCCO3)C1 (stereo not given),-50.3,–,?,–,–,–
CC(=O)Nc1cccc2ccc(O)cc12,-62,–,–,·,–,–
Cc1cc(C(=O)OCC(=O)Nc2c(F)cccc2F)c(C)n1-c1ccccc1,-75,–,–,–,–,–
COc1cccc(N2C(=O)c3ccccc3C2=O)n1,·,·,–,·,·,·
CCc1c(C)sc(NC(=O)Cn2nc(C)c([N+](=O)[O-])c2C)c1C(N)=O,-58,–,–,–,–,–
O=C(CSc1nnc(-c2ccccn2)n1-c1ccccc1)Nc1ccc(OCc2ccccc2)cc1,·,–,·,·,·,·
CCOC(=O)c1cccc(NC(=O)CN(C)S(=O)(=O)c2ccc(C)c(C)c2)c1,·,–,·,·,·,·
CC1CCc2c(sc(NC(=O)CSc3ncn[nH]3)c2C#N)C1 (stereo not given),–,–,–,–,–,·
COc1cc(N/N=C/c2ccccc2O)ncn1,–,–,–,–,–,·
c1ccc(-c2cc3nc(NCc4cccs4)nc(NCc4ccc5occc5c4)c3s2)cc1,·,–,·,·,·,–
COc1ccc(NC(=O)CN(C)C(=O)c2cccc(-n3cccc3)c2)cc1,-62.4,–,?,?,?,–
COc1ccc(/C=C/C(=O)OCC(=O)NCCC2=CCCCC2)cc1,–,–,–,–,–,·
O=[N+]([O-])c1ccccc1/C=C/C=Nn1c(-c2ccc(F)cc2)n[nH]c1=S,·,–,·,·,·,·
O=C(N/N=C/c1ccncc1)c1ccccn1,–,–,–,–,–,·
O=C1Nc2ccccc2S/C1=C/c1cccs1,–,–,–,–,–,·
COc1ccc(CC(=O)NCC(=O)NC(Cc2ccccc2)C(=O)O)cc1 (stereo not given),-65,–,?,–,–,–
Cc1ccc(C)c(NC(=O)c2ccc3c(c2)N(Cc2ccc(F)cc2)C(=O)CS3=O)c1 (stereo not given),-58.1,–,?,–,–,–
SMILES,PI5P4Ka inh,PI4K2A inh,Pin1 inh,Tb PFK inh,PGK inhibitor,ADP-Glo interf
N#Cc1c(-c2ccc(F)cc2)c2c([nH]c1=O)-c1ccccc1OC2,–,–,–,–,–,·
COc1ccc(-c2nnc(C)c3nocc23)cc1,-65.9,?,?,–,·,–
CC1CCN(C(=O)c2ccc(COc3ccccc3Cl)o2)CC1,-54.8,–,–,–,–,–
COCc1c(C(=O)N2CCc3ccccc32)oc2ccccc12,-77.4,–,–,–,?,–
O=C1NC(c2ccccn2)Nc2sc3c(c21)CCC3 (stereo not given),–,–,–,–,–,·
COc1cc(C(=O)NCCSc2ccccc2)cc(OC)c1OC,–,–,–,–,–,·
C[C@H]1COc2cc(Br)ccc2S(=O)(=O)N1Cc1cn(Cc2ccc(F)cc2)nn1,·,–,·,·,·,·
Cc1ccc(-c2cc(NC=O)c3ncc(-c4cccc(C(=O)N(C)C)c4)n3c2)cc1,?,–,·,·,·,·
COc1ccccc1CNc1nc(NCc2ccccc2)nc2ccsc12,·,–,·,·,·,–
